Data taken from PubChem BioAssay.
Where “and” joins values, the source holds several entries; their conditions need not be identical. Identical values can stand only once. A structure can be active in one record and inactive in another. Calls of active or inactive are those of the source. Unless noted, how the calls were made is not given here.

Key:
[1] = liver-stage malaria parasite growth inhibition, primary screen, cell-based, HepG2, luciferase luminescence, HepG2 viability (AID 624349; in the data active means parasite load remaining mostly below about 12%, no sharp cut-off; inactive means mostly above about 10%;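 further: 100% = mean of DMSO negative control wells on the same plate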); details: P. berghei liver stage in HepG2, luciferase luminescence, concentration not given here; parasite load remaining: stronger effect = lower value; viability: measured here: HepG2 viability without parasites
[2] = Cy5 fluorescence interference with SSB-bound oligo, artefact control for HCV NS3 helicase inhibitor project, biochemical, NIH Clinical Collection, E. coli SSB (AID 743268)
[3] = system: Hepatitis C virus NS3 helicase; experiment: HCV NS3 helicase inhibitors, primary screen, biochemical, fluorescence polarization, NIH Clinical Collection (AID 743270); details: NS3 helicase binding to Cy5-dT15 DNA, stronger effect = higher value, concentration not given here
[4] = target: Single-stranded DNA-binding protein (Escherichia coli (strain K12)) (UniProt P0AGE0); experiment: E. coli SSB displacement from DNA, counter-screen for HCV NS3 helicase inhibitor project, biochemical, fluorescence polarization, NIH Clinical Collection (AID 743271; in the data active means inhibition above about 28%); details: stronger effect = higher value, concentration not given here
[5] = fluorescence interference in NS3h assay format, artefact control for HCV NS3 helicase inhibitor project, biochemical, NIH Clinical Collection (AID 743272); details: fluorescence interference counterscreen, stronger effect = lower value;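 further: HCV NS3 helicase with a Cy5 labelled single stranded DNA probe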
[6] = system: Neuropilin-2 / VEGF-C interaction (human); experiment: inhibitors of NRP2–VEGF-C binding, biochemical, microplate binding format, z-score (AID 743281); details: microplate NRP2/VEGF-C binding assay; stronger effect = lower value
[7] = stimulators of nuclear beta-catenin in C2C12, primary screen, imaging, WNT3A-conditioned medium, mouse C2C12, NPC library (AID 1117326; in the data active means nuclear beta-catenin stimulation mostly above about 4.2%, no sharp cut-off; inactive means mostly below about 10%); details: stronger effect = higher value

Compound	parasite load remaining [1]	viability [1]	fluorescence ratio [2]	inhibition [3]	inhibition [4]	fluorescence ratio [5]	z-score [6]	nuclear beta-catenin stimulation ([7]; at 10 µM)	nuclear beta-catenin stimulation ([7]; stimulation, at 2 µM) [%]	outcome [6]
O=C1Nc2ccc(Cl)cc2[C@@](C#CC2CC2)(C(F)(F)F)O1	46.6% (inactive) and 8.97% (inactive)	69% and 64.5%	0.99 (inactive)	5.15% (inactive)	6.06% (inactive)	0.99 (inactive)	0.939 (inactive)	-0.8% (inactive)	3.6	
COC1=C(OC)C(=O)C(CCCCCCCCCCO)=C(C)C1=O	97.9% (inactive) and 55.5% (inactive)	71.1% and 140%	0.94 (inactive)	-2.77% (inactive)	2.98% (inactive)	0.94 (inactive)	-0.18 (inactive)	-0.4% (inactive)	-1.8	
CC1CCN(CCCC(=O)c2ccc(F)cc2)CC1	55.3% (inactive)	68.6%	1 (inactive)	-3.71% (inactive)	1.97% (inactive)	0.99 (inactive)	1.36 (inactive)	1.8% (inactive)	0.7	
COCc1c(C(C)C)nc(C(C)C)c(/C=C/[C@@H](O)C[C@@H](O)CC(=O)O)c1-c1ccc(F)cc1	149% (inactive) and 309% (inactive)	53.2% and 109%	1.03 (inactive)	-4.36% (inactive)	-2.41% (inactive)	0.99 (inactive)	-0.18 (inactive)	18.8% (active)	44.8	
Nc1nc(N)nc(-c2cc(Cl)ccc2Cl)n1	141% (inactive) and 22.8% (inactive)	129% and 67.5%	1.05 (inactive)	-1.19% (inactive)	2.21% (inactive)	1.02 (inactive)	0.00875 (inactive)	0.6% (inactive)	0.3	
CN(C/C=C/C#CC(C)(C)C)Cc1cccc2ccccc12	40.7% (inactive) and 65.8% (inactive) and 43.2% (inactive)	99.2% and 68.9% and 104%	1.06 (inactive)	1.19% (inactive)	4.52% (inactive)	1 (inactive)	0.0743 (inactive)	5.3% (inactive)	2.6	
N#Cc1ccc(C(c2ccc(C#N)cc2)n2cncn2)cc1	127% (inactive) and 107% (inactive) and 48.7% (inactive)	71.5% and 77.2% and 128%	1 (inactive)	2.77% (inactive)	-1.64% (inactive)	0.97 (inactive)	-0.196 (inactive)	-1.6% (inactive)	0	
COc1cc2c(cc1OC)C(=O)C(CC1CCN(Cc3ccccc3)CC1)C2 (stereo unspecified)	49.6% (inactive) and 67.4% (inactive)	93.5% and 63.1%	1.07 (inactive)	1.98% (inactive)	1.44% (inactive)	1.04 (inactive)	0.0126 (inactive)	-1% (inactive)	-0.2	
Clc1ccc2c(c1)CCc1cccnc1C2=C1CCNCC1	48.1% (inactive) and 27.5% (inactive) and 15.2% (inactive)	92% and 56.9% and 74%	1 (inactive)	-2.84% (inactive)	-3.54% (inactive)	1 (inactive)	1.87 (inactive)	0.3% (inactive)	-0.9	
CNCCCCOc1ccccc1Cc1ccccc1	22.1% (inactive)	54.6%	1 (inactive)	-4.36% (inactive)	-0.87% (inactive)	0.96 (inactive)	-0.524 (inactive)	1.7% (inactive)	1.6	
Cc1nc2n(c(=O)c1CCN1CCC(c3noc4cc(F)ccc34)CC1)CCCC2	83.8% (inactive) and 28.6% (inactive) and 49.1% (inactive)	76.9% and 60.3% and 97.5%	1.05 (inactive)	3.56% (inactive)	2.21% (inactive)	1.02 (inactive)	-1.5 (inactive)	4.2% (inactive)	4.4	
CCN1CC(CCN2CCOCC2)C(c2ccccc2)(c2ccccc2)C1=O (stereo unspecified)	66% (inactive)	70.6%	0.9 (inactive)	-8.95% (inactive)	5.91% (inactive)	0.88 (inactive)	-0.0578 (inactive)	-1.3% (inactive)	-3.1	
COc1cc(C)c(Cc2cnc(N)nc2N)cc1OC	28% (inactive)	73.1%	1.02 (inactive)	1.98% (inactive)	2.21% (inactive)	0.95 (inactive)	-0.323 (inactive)	-0.5% (inactive)	0.4	
CC[N+](C)(CC)CCOC(=O)C(O)(c1ccccc1)C1CCCCC1 (stereo unspecified)	65.2% (inactive)	67.2%	0.93 (inactive)	-3.71% (inactive)	-1.18% (inactive)	0.89 (inactive)	-0.249 (inactive)	-1% (inactive)	3.2	
CN(C)CCCSc1ccccc1NC(=O)/C=C/c1ccccc1	53.7% (inactive) and 10.2% (inactive)	56.6% and 65.5%	0.99 (inactive)	0.4% (inactive)	-2.41% (inactive)	0.97 (inactive)	-0.209 (inactive)	1.7% (inactive)	1.1	
O=c1c(-c2ccccc2)c1-c1ccccc1	7.97% (inactive)	65.5%	0.98 (inactive)	-0.4% (inactive)	1.44% (inactive)	0.79 (active)	-0.326 (inactive)	40.6% (active)	22.6	
O=c1[nH]cnc2c1ncn2[C@H]1CC[C@@H](CO)O1	41.8% (inactive) and 84.4% (inactive) and 65.2% (inactive)	46.9% and 69.4% and 110%	1.06 (inactive)	1.19% (inactive)	0.67% (inactive)	1.01 (inactive)		-2.1% (inactive)	-0.4	inactive
COC(=O)C1=C(C)NC(C)=C(C(=O)OC(C)C)C1c1cccc2nonc12 (stereo unspecified)	105% (inactive) and 85.6% (inactive)	74.3% and 66.7%	1.01 (inactive)	6.73% (inactive)	4.52% (inactive)	0.98 (inactive)	-2.69 (inactive)	28.6% (inactive)	0.3	
Cc1ccnc2c1NC(=O)c1cccnc1N2C1CC1	79.8% (inactive)	69.1%	1.05 (inactive)	1.98% (inactive)	-5.49% (inactive)	1 (inactive)	-1.18 (inactive)	0% (inactive)	1.8	
CCCN[C@H]1CCc2nc(N)sc2C1	115% (inactive) and 91.5% (inactive) and 28.8% (inactive)	75% and 71% and 70.5%	1.02 (inactive)	-0.4% (inactive)	-1.64% (inactive) and 0.67% (inactive)	0.97 (inactive) and 1 (inactive)	-0.903 (inactive) and 0.751 (inactive)	0.9% (inactive)	0.5	
CCc1oc2ccccc2c1C(=O)c1cc(Br)c(O)c(Br)c1		118% and 76% and 66.9%	0.92 (inactive)	-2.84% (inactive)	9.06% (inactive)	0.93 (inactive)	0.212 (inactive)	5.3% (inactive)	4.6	
CC(c1cc2ccccc2s1)N(O)C(N)=O (stereo unspecified)	58.4% (inactive) and 101% (inactive) and 41.5% (inactive)	101% and 79.1% and 102%	1.02 (inactive)	2.77% (inactive)	-0.87% (inactive)	1.01 (inactive)	-0.124 (inactive)	0.1% (inactive)	0.8	
CCOc1cc(CC(=O)N[C@@H](CC(C)C)c2ccccc2N2CCCCC2)ccc1C(=O)O	85.6% (inactive) and 16.6% (inactive) and 98.7% (inactive)	77.8% and 183% and 76.2%	1.02 (inactive)	5.94% (inactive)	2.21% (inactive)	1.02 (inactive)	-0.286 (inactive)	-1.5% (inactive)	0.2	
Nc1nc2c(ncn2CCC(CO)CO)c(=O)[nH]1	89.5% (inactive) and 22.2% (inactive)	82.6% and 70.5%	1.05 (inactive)	2.77% (inactive)	-1.64% (inactive)	1.01 (inactive)		0.5% (inactive)	1.8	inactive
COc1cc(OC)c(C(=O)CCCN2CCCC2)c(OC)c1	144% (inactive) and 82.2% (inactive) and 102% (inactive)	95.2% and 73.3% and 68.5%	1.02 (inactive)	-3.56% (inactive)	-3.95% (inactive)	0.97 (inactive)	-0.505 (inactive)	1.1% (inactive)	0.3	
OCCOCCN1CCN(C2=Nc3ccccc3Sc3ccccc32)CC1	49.4% (inactive) and 94% (inactive) and 56.9% (inactive)	95.1% and 77.7% and 206%	1.02 (inactive)	1.98% (inactive)	1.44% (inactive)	0.95 (inactive)	0.105 (inactive)	3.8% (inactive)	2.1	
COCCCC/C(=N\OCCN)c1ccc(C(F)(F)F)cc1	94.5% (inactive)	63.8%						0.8% (inactive)	0.4	inactive
CCOc1cc(N)c(Cl)cc1C(=O)NCC1CN(Cc2ccc(F)cc2)CCO1 (stereo unspecified)	29.6% (inactive)	70.5%	0.99 (inactive)	1.19% (inactive)	4.52% (inactive)	0.95 (inactive)	0.948 (inactive)	2.5% (inactive)	1.9	
CCOC(=O)C1=C(C)NC(C)=C(C(=O)OCC)C1c1ccccc1/C=C/C(=O)OC(C)(C)C	-0.13% (active) and 24.4% (inactive)	74.1% and 104%	0.9 (inactive)	3.28% (inactive)	3.54% (inactive)	0.9 (inactive)	-0.248 (inactive)	3% (inactive)	1.2	
